# This is a sample that favours compounds with a hit; in the whole collection about 3% have one here.
# Vif inh = HIV Vif inhibition; AID 602346; HEK293T cells, Vif self-association by quenched fluorescence, imaging, 24 h; 340,000 compounds, 0.35% hits; inhibition, % at 7.49 µM; in the data active means inhibition above about 50%, passing the limit was not always enough; inconclusive means no clear call, values can overlap the other calls; inactive means below about 31%
# PfHsp90 set2 = inhibits growth of yeast expressing Plasmodium falciparum Hsp90; S. cerevisiae expressing PfHsp90, BacTiter-Glo ATP, 48 h; yeast lacking PDR1 and PDR3 efflux regulators; inhibition, % at 9.4 µM; 310,000 compounds, 0.32% hits; AID 504621;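 active means every replicate shows inhibition above about 80%, whatever the replicate mean, limit read from the data; inconclusive means mean inhibition reaches the set limit but some replicate falls short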
# MITF act = increases MITF-driven TRPM1 promoter luciferase signal | SK-MEL-5 TRPM1-promoter luciferase, 24 h; % of positive control, neutral wells = 0 | activation, % at 12.5 µM | 300,000 compounds, 0.75% hits;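 active means mean activation of at least 80% with every replicate also reaching 80%; inconclusive means mean reaches 80% but some replicate falls short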
# esBAF inh = blocks esBAF chromatin remodeling in mouse ES cells. Bmi1-luciferase knock-in reporter, 24 h; 100% = twice the neutral-well signal. reporter increase, % at 12.5 µM. 350,000 compounds, 2% hits; in the data active means activation above about 40%; inconclusive means no clear call, values can overlap the other calls;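 further: a rise in the Bmi1 reporter signal indicates esBAF inhibition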
# Wnt act = activators of Wnt/beta-catenin signaling; Wnt/beta-catenin reporter cell assay, activator, plate reader; activation, % at 9.35 µM; 300,000 compounds, 1.2% hits; in the data active means activation above about 30%, passing the limit was not always enough; inconclusive means no clear call, values can overlap the other calls
# N-glyco inh = blocks N-linked glycosylation in D54 reporter cells | 360,000 compounds, 0.23% hits | reporter increase, % at 12.5 µM | D54 ERlucT glycosylation luciferase reporter, 24 h; percent of 100 nM tunicamycin response;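 active means mean luciferase reporter signal, scaled so untreated is 0 and the glycosylation-blocking control 100, at or above a set limit in every replicate; inconclusive means mean reaches the limit but not every replicate does; inactive means mean below the limit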;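 further: luciferase carries N-glycosylation sites so blocking glycosylation raises the light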
# Numbers stand for hits; – = inactive; ? = inconclusive; · = not tested or not shown.
SMILES,Vif inh,PfHsp90 set2,MITF act,esBAF inh,Wnt act,N-glyco inh
O=C(/C=C/c1ccccc1)c1ccc2c(c1)OCCCCO2,–,–,91.3,·,–,–
COC(=O)N/N=C\c1ccccc1OC/C=C/c1ccccc1,–,–,98.0,49.1,–,–
Cc1ccc(N2CC(C(=O)Nc3ccc4c(c3)OCCO4)CC2=O)cc1 (stereo not given),–,–,–,–,30,–
COC(=O)c1c(-c2ccc(S(C)(=O)=O)cc2)sc2cc(OC)ccc12,–,·,–,44.7,?,–
CC(OC(=O)/C=C/c1ccc2ccccc2n1)C(=O)N(C)c1ccccc1 (stereo not given),–,–,–,47,–,–
COc1cc(O)cc(O)c1C(=O)/C=C/c1ccccc1,?,–,–,–,–,–
Oc1c(C(c2ccccn2)N2CCC(Cc3ccccc3)CC2)cc(Cl)c2cccnc12 (stereo not given),·,·,·,·,203.9,·
Cc1ccc(N=C(c2cccs2)N2CCOCC2)cc1,63.4,–,–,–,–,–
O=C(NC1CCN(C(=S)NCCc2ccccc2)CC1)C1CCCCC1,–,–,–,–,–,–
CC(=O)c1ccc(NCC2COc3ccccc3O2)c([N+](=O)[O-])c1 (stereo not given),–,–,–,72,76,–
CCCn1c(=O)c(C(=O)NCCCc2ccccc2)c(O)c2ccccc21,–,–,·,–,–,–
COc1ccc(-c2nnc(-c3cc4ccccc4oc3=O)o2)cc1,–,–,–,–,·,–
CCOC(=O)c1ccc(NC(=O)CC2C(=O)OCCN2CC)cc1 (stereo not given),–,108,–,·,–,–
O=Cc1ccc(OCc2ccc3ccccc3c2)cc1,–,–,103,50,–,–
CN(C)c1ccc(/C=C2/SC(=O)N(CCN=C3NS(=O)(=O)c4ccccc43)C2=O)cc1,–,–,–,·,–,–
O=C(NC1CCCCC1)C(c1cccs1)N(C(=O)c1ccco1)c1ccc2c(c1)OCCO2 (stereo not given),–,–,–,78,–,–
COc1cc(CNc2ccc(N3CCN(C(C)=O)CC3)cc2)ccc1OCc1ccccc1,–,–,–,·,40,–
CCCC(=O)N1CCN(c2nc3ccc(CC)cc3s2)CC1,–,–,–,–,–,–
COc1cccc(Oc2nnnn2-c2ccccc2)c1,–,–,·,58,·,–
CCOC(=O)c1c(C)oc2c1c(C(c1ccccc1)N1CCOCC1)c(O)c1ccccc12 (stereo not given),–,·,–,47,40,–
CC(=O)Nc1ccc(CNc2nc(NC(C)C)nc3ccsc23)cc1,–,·,·,–,–,–
CCn1c(SCC(=O)c2c(N)n(C3CC3)c(=O)[nH]c2=O)nnc1-c1ccoc1C,–,–,–,–,–,–
O=C(O)c1ccccc1NN=C1CCCCC1,–,–,–,83,–,–
O=C(N[C@H]1CC[C@H](CCn2cc(C3(O)CCCC3)nn2)O[C@@H]1CO)C1CCC1,·,·,·,–,·,·
COC(=O)C1=C(O)C2(C(=O)O)CC(C(=O)OC)=C(O)C(C(=O)O)(C1)C2,–,–,–,–,–,–
SMILES,Vif inh,PfHsp90 set2,MITF act,esBAF inh,Wnt act,N-glyco inh
O=C1/C(=C/c2ccccn2)COc2ccccc21,·,–,–,·,–,–
COc1ccccc1CNc1nc2cc(-c3ccccc3C)sc2c(=O)n1C,–,·,·,–,–,–
O=C(c1ccc2c(c1)OCO2)N(CC1CCCO1)C1(C(=O)NC2CCCC2)CCCCC1 (stereo not given),69.5,–,–,–,–,–
Cc1[nH]c2ccccc2c1/C=N/NC(=O)c1cc(-c2ccncc2)nc2ccccc12,–,–,–,–,–,37
COc1ccc(CCNS(=O)(=O)CCNC(=O)c2ccccc2)cc1,–,–,–,–,–,–
O=C(Cc1ccc(-c2ccccc2)cc1)Nc1ccccn1,–,–,–,42.6,–,–
O=c1[nH]c2cc([N+](=O)[O-])cc(Cl)c2c2ccccc12,–,·,·,·,–,–
Cc1c(Cl)cccc1Nc1nc(N)nc(CN2CCc3ccccc3C2)n1,–,–,–,·,–,44
CCSc1nnc(NC(=O)COc2ccccc2[N+](=O)[O-])s1,–,·,–,49,–,–
O=C(CSc1nnc(C2CCCCC2)o1)Nc1ccccc1Cl,–,–,109.5,62.0,–,–
O=C(NC1CCCCCC1)C1CCN(S(=O)(=O)c2ccccc2)CC1,–,·,·,–,–,–
